Sampled rows, rich in hits. Any-hit rate of the full collection: about 0.84%.
SRC3 TRFRET art: TR-FRET detection interference compounds, artefact control for PPARgamma SRC-3 recruitment agonists, biochemical, TR-FRET ratio; 99,000 compounds, 0.39% hits; TR-FRET artefact counter-screen, PPARgamma/SRC-3 format; hits give high values; TR-FRET ratio at 8 µM
PPARg SRC2 recr: agonists of PPARg-SRC-2 recruitment, primary screen, biochemical, HTS. 200,000 compounds, 0.34% hits. PPARgamma LBD-SRC-2 recruitment. Peroxisome proliferator-activated receptor gamma (Homo sapiens), P37231. activation, % at 8 µM; in the data active = activation above about 22%;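 note: 0% = vehicle and 100% = reference agonist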
Target sequence (P37231 whole entry, looked up, the tested form may be a part): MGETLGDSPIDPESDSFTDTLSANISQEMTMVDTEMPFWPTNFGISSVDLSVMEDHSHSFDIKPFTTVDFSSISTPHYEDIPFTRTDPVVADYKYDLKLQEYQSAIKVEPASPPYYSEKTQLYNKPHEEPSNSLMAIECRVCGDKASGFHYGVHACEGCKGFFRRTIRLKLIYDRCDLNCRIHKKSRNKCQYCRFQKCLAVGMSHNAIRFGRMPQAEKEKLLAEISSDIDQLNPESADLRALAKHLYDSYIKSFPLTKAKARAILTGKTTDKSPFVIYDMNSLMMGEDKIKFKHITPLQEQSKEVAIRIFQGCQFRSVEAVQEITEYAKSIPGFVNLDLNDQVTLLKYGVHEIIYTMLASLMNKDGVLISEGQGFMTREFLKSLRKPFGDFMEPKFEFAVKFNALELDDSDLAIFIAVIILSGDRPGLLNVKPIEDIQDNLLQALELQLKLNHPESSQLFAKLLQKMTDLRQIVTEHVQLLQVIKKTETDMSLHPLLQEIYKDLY
SRC1 TRFRET art: TR-FRET detection interference compounds, primary screen, artefact control for PPARgamma SRC-1 recruitment agonists, biochemical, TR-FRET emission ratio; TR-FRET ratio at 8 µM; TR-FRET detection artefact counter-screen; hits give high values; 99,000 compounds, 0.34% hits; AID 1051, 2008; in the data active = TR-FRET ratio above about 2300
SRC2 TRFRET art: TR-FRET signal artefacts, primary screen, artefact control for PPARgamma SRC-2 agonist project, biochemical; TR-FRET artefact counter-screen; hits give high values; TR-FRET ratio at 8 µM; 200,000 compounds, 0.4% hits
PPARg SRC-1 ag: PPARgamma agonists recruiting SRC-1 coactivator, primary screen, biochemical. Peroxisome proliferator-activated receptor gamma (Homo sapiens), P37231. PPARgamma-SRC-1 coactivator recruitment biochemical assay. activation, % at 8 µM. 200,000 compounds, 0.41% hits. AID 631, 2007; in the data active = activation above about 19%;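 note: 0% = DMSO and 100% = reference agonist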
PPARg SRC-3 ag: PPARgamma agonists recruiting SRC-3 coactivator, primary screen, biochemical. Peroxisome proliferator-activated receptor gamma (Homo sapiens), P37231. biochemical PPARgamma/SRC-3 coactivator recruitment assay. activation, % at 8 µM. 200,000 compounds, 0.26% hits; in the data active = activation above about 23%;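 note: 0% = DMSO and 100% = reference agonist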
The depositor's hits bear a star; . = no result shown. Cut-off read from the data, not from the text of the source, unless noted: active = TR-FRET ratio above about 2000; inactive = the rest.

SMILES | SRC3 TRFRET art | PPARg SRC2 recr | SRC1 TRFRET art | SRC2 TRFRET art | PPARg SRC-1 ag | PPARg SRC-3 ag
COc1cc(NC(=O)COC(=O)c2n[nH]c3ccccc23)c(C)cc1[N+](=O)[O-] | 1350 | 0 | 1730 | 1456 | 0 | -4
Cc1ccc(N(CC(=O)NC(C)(C)C)C(=O)CNC(=O)c2cccs2)c(C)c1 | 1446 | 1 | 1568 | 1544 | -5 | -4
Cc1nc(SCC(=O)c2ccc(Cl)s2)c2oc3ccccc3c2n1 | . | 0 | . | 1533 | 19* | -9
COC(=O)c1cc(Br)c(=O)n(-c2ccccn2)c1 | . | -4 | . | 1459 | 6 | -8
COc1ccc(OC2C(=O)N(Cc3ccc4c(c3)OCO4)C2c2sccc2C)cc1 (centres undefined) | . | 2 | . | 1431 | 0 | 4
OC1(c2ccc(Br)cc2)CN(c2ccccc2)C2=[N+]1CCS2 (centres undefined) | 2102* | 3 | 1718 | 1571 | 4 | 8
Cc1cc(C(=O)N/N=C/c2cccc([N+](=O)[O-])c2O)n[nH]1 | 2114* | 18 | 2259 | 1799 | 8 | 4
CN1CCS/C1=C\C=C1/SC(=S)N(CC(=O)O)C1=O | 1783 | 6 | 2228 | 1733 | 24* | 9
Cc1nonc1CC(=O)N1CCCC(C(=O)c2cccc(C(F)(F)F)c2)C1 (centres undefined) | 1634 | 11 | 2035 | 1643 | 6 | 9
CCN1CCC2(CC1)N=C(c1ccc(F)cc1)C(=S)N2 | 1803 | 14 | 1797 | 1979* | 6 | 3
COc1ccc(N2CC(NC(=O)Nc3ccccc3)CC2=O)cc1 (centres undefined) | 1550 | 8 | 1759 | 1485 | 0 | 11
O=C1CCCN2N=C(SCC(=O)N3N=C(c4ccc(Br)cc4)CC3c3ccc(F)cc3)SC2=N1 (centres undefined) | 2326* | -2 | 2131 | 2012* | -4 | -3
CCCn1c(C)cs/c1=N\C(=S)Nc1ccccc1 | 2212* | 3 | 1865 | 1455 | 14 | 6
COc1c(OC)c(O)c2c(=O)cc(-c3c(O)cccc3O)oc2c1OC | 1661 | 2 | 1922 | 1598 | 21* | 0
COc1ccc(C(=O)OCn2nnc3ccccc3c2=O)cc1 | 1930 | -2 | 1769 | 1481 | 7 | 4
N#Cc1ccccc1Sc1ccccc1C(=O)OCc1nnc(-c2ccccc2)o1 | . | -3 | . | 2002* | 6 | -2
COc1ccc(/C=N/NC(=O)c2cccc(OC(F)(F)C(F)F)c2)cc1O | 1541 | -3 | 1602 | 1307 | -6 | -1
Cc1ccc2cc(C#N)c(NCc3ccccc3)nc2c1 | 2317* | 17 | 2504* | 1722 | 19 | 18
O=Cc1sc(N2CCOCC2)nc1-c1ccccc1 | 2197* | 4 | 2073 | 1731 | 2 | 14
COc1ccccc1C(=O)NC(=S)/C=C1/N(C)c2ccccc2C1(C)C | 1894 | 17 | 2384* | 1664 | 13 | 11
S=c1[nH]c2ccc(Cl)cc2[nH]1 | . | 24* | . | 1677 | 5 | 5
COC(=O)C1=C(C)NC(=O)CC1c1cc2c(cc1Br)OCO2 (centres undefined) | 2175* | -3 | 1895 | 1470 | -1 | 6
COc1ccc(N2C(=O)CC(N(Cc3ccco3)C(=O)CCC(=O)O)C2=O)cc1 (centres undefined) | 1518 | 6 | 1795 | 1493 | 0 | 1
O=C(COC(=O)c1sc2ccccc2c1Cl)Nc1ncc(Cl)cc1Cl | 1668 | 34* | 2015 | 2187* | 7 | -3
c1ccc(Cc2noc(CN3CCN(CCOc4ccccc4)CC3)n2)cc1 | 1380 | 2 | 1659 | 1358 | 12 | 1
SMILES | SRC3 TRFRET art | PPARg SRC2 recr | SRC1 TRFRET art | SRC2 TRFRET art | PPARg SRC-1 ag | PPARg SRC-3 ag
CCOc1ccc(N2CSC3=C(C#N)C(c4ccco4)CC(=O)N3C2)cc1 (centres undefined) | . | 25* | . | 1814 | 6 | 17
N#Cc1c(-c2ccco2)nc(SCC(=O)Nc2ccc(S(N)(=O)=O)cc2)[nH]c1=O | . | 7 | . | 1576 | 5 | -3
CCOc1ccccc1-n1c(C)nc2cc(C(=O)O)ccc21 | 1625 | -3 | 2322* | 1695 | 8 | 5
COc1ccc(-c2noc(-c3ccc(Br)o3)n2)cc1OC | . | -1 | . | 1607 | 6 | 36*
CCOC(=O)c1c(NC(=O)CSc2nc3ccccc3s2)sc(C(C)=O)c1C | . | 3 | . | 2122* | -2 | 0
CC(=O)Nc1ccc(C(C#N)c2ccccc2)cc1 (centres undefined) | 1610 | 3 | 1828 | 1449 | -2 | 6
O=C1OCCC1Sc1nnc(-c2ccc(Br)cc2)o1 (centres undefined) | . | 24* | . | 1523 | 3 | 2
CCS(=O)(=O)c1ccc2c(c1)N(S(C)(=O)=O)CC(C(=O)NN)O2 (centres undefined) | 1564 | -4 | 1375 | 1382 | 4 | 1
COc1ccccc1NC(=O)CN(Cc1ccco1)C(=O)c1ccc(Cl)nc1 | 1672 | 12 | 2066 | 1921 | 11 | 1
N#Cc1cccc(NC(=O)COC(=O)c2ccccc2Sc2ccccc2C#N)c1 | 2131* | 3 | 1775 | 1920 | -3 | 2
N#Cc1c(-c2ccccc2Cl)cc(-c2ccccc2)nc1Br | 2059* | 6 | 1792 | 1773 | -2 | 6
COc1cc2[nH]c(=S)nc(NCCc3ccc(C)cc3)c2cc1OC | 2231* | 24* | 2432* | 1959 | 21* | 16
Cc1cc(-c2n[nH]c(=S)n2-c2ccccc2)nn1C | 1839 | 12 | 2186 | 1825 | 14 | 6
CCOC(=O)c1c(-c2ccccc2)csc1NC(=O)c1ccc(S(=O)(=O)N2CC(C)OC(C)C2)cc1 (centres undefined) | . | -6 | . | 1345 | -3 | -1
COc1ccc(N2CCN(Cc3nc(N)nc(Nc4ccccc4OC)n3)CC2)cc1 | . | 9 | . | 1569 | 2 | 2
C[C@H](NC(=O)c1nc[nH]c1C(=O)NC1CCN(C(=O)OC(C)(C)C)CC1)C(=O)OCc1ccccc1 | 1563 | -1 | 1781 | 1549 | -5 | -1
Cc1ncn(-c2ccc(C(=O)Oc3ccccc3)cn2)n1 | 1558 | 10 | 1949 | 1536 | 0 | -2
COc1cc(S(=O)(=O)NCC2CCCO2)ccc1Br (centres undefined) | . | 5 | . | 1656 | 5 | 8
CC(OC(=O)c1cc2sccc2n1C)C(=O)NCc1cccs1 (centres undefined) | . | 1 | . | 1517 | 24* | 8
COc1cc2[nH]c(=S)n(NC(=O)c3ccccc3)c(=O)c2cc1OC | . | 20 | . | 2013* | 16 | 20
COc1cc(C2C(C(=O)c3ccc(C)o3)=C(O)C(=O)N2c2cc(C)on2)ccc1O (centres undefined) | . | 5 | . | 1751 | 8 | 3
Cn1c(=O)cc(OCCCC(=O)N2CCN(c3ccccc3)CC2)c2ccccc21 | . | 10 | . | 1446 | 4 | 3
CC(C)c1ccc(C2CC(c3ccc(Br)cc3)=NN2C(N)=S)cc1 (centres undefined) | 1878 | 7 | 2207 | 1708 | 6 | 8
CCCCSc1nc(C)nc2c1c(=O)n(C)c(=O)n2C | . | 10 | . | 1678 | 2 | -1

Screening results: PubChem BioAssay, The Scripps Research Institute Molecular Screening Center
